# ELG1 genotoxic: genotoxicity induction in ELG1-luciferase HEK293T cells | 330,000 tested, 1.3% active | Potency, µM (top dose mostly 46 µM), without a hit: at the top dose activity change, positive = activation, most hits filed as activators | HEK293T ELG1-luciferase reporter, luminescence, 16 h | AID 504466; note: % of control where 0% means no effect; nearly all actives have a fitted effect of over 60% in size
#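 Step 1: seed 2,000 HEK293T ELG1-luciferase cells per well. Step 2: add compound or DMSO, incubate 16 hr at 37 °C. Step 3: ONE-Glo, 30 min at room temperature, read luminescence.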
# Rab9 promoter act: activators of Rab9 promoter; Potency, µM (highest dose often 9.22 µM), for the others: top-dose activation, negative = inhibition, most hits filed as activators; Huh7 Rab9 promoter-luciferase reporter, luminescence, 24 h; 320,000 tested, 2.8% active; AID 485297; note: % of control where 0% means no effect; nearly all actives have a fitted effect of over 60% in size
#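 Steps: seed 1500 Huh7 Rab9-luc cells per well, rest 2 h at 37 °C; add compound in DMSO; incubate 24 h; add luciferase reagent, 10 min ambient; read luminescence.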
# ELG1 repair inh: inhibitors of ELG1-dependent DNA repair in HEK293T cells | AID 504467 | 330,000 tested, 2.3% active | HEK293T ELG1-luciferase reporter, luminescence, 16 h; DNA damage induced by 5-fluorouridine | Potency, µM (doses to about 46.1 µM), inactives show top-dose activity change, negative = inhibition, hits mostly inhibitors; note: % is set by controls: 0 for no effect and ±100 for the full control effect; nearly all actives have a fitted effect of over 55% in size
#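 HEK293T cells expressing luciferase-tagged ELG1 (2,000/well) received 5-Fluorouridine plus compound or DMSO for 16 hr at 37 °C. Luciferase was read by ONE-Glo luminescence after 30 min at room temperature.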
# FLuc modulator: counter-screen for miR-21 project: firefly luciferase inhibitors or activators; purified FLuc, Km substrates, luminescence inhibition; P08659; AID 588342; Potency, µM (doses to about 57.5 µM), for inactives: at the top dose activity change, negative = inhibition, usual class: inhibitors; 360,000 tested, 6.9% active;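 note: plate controls were vehicle for no effect and reference inhibitor for full effect; nearly all actives have a fitted effect of over 55% in size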
# Target sequence (P08659 whole entry, looked up): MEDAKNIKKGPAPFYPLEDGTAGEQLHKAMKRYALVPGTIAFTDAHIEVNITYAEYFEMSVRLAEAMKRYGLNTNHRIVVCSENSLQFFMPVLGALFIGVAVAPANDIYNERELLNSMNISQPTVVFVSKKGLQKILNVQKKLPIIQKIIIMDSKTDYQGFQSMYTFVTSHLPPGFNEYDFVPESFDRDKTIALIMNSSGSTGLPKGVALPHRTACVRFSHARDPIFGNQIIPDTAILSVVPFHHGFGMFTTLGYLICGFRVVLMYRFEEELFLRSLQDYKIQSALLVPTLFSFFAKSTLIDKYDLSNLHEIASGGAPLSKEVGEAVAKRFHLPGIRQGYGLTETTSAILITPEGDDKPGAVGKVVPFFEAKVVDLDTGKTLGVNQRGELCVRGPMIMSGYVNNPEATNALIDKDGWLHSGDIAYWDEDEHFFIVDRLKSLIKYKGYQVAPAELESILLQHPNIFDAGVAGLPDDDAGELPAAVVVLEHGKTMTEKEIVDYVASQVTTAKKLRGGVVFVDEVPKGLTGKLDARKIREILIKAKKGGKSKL
#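 Biochemical qHTS of compounds, final roughly 60 µM downward over six points, against 10 nM purified firefly luciferase using Km concentrations of substrates (10 uM D-luciferin, 10 uM ATP) in Tris acetate pH 7.5 buffer; luminescence output.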
# SMN2 splice up: enhancers of SMN2 splice variant expression. HEK293 SMN2-luciferase splicing reporter, luminescence, 30-36 h. Potency, µM (doses to about 46.1 µM), inactives show top-dose activity change, positive = activation, actives largely listed as activators. 210,000 tested, 2.8% active; note: % of control where 0% means no effect; nearly all actives have a fitted effect of over 55% in size
#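 HEK293 cells carry an SMN2 minigene-luciferase reporter in which exon 7 inclusion puts luciferase in frame. Cells were seeded at 2000 cells/well, attached for 10-12 hours, then exposed to compounds for 30-36 hours at 37C before ONE-Glo luminescence.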
# NPC1 prom act: NPC1 promoter activation. Huh7 NPC1 promoter luciferase reporter, 24 h. Potency, µM (doses to about 9.22 µM), without a hit: top-dose activation, usual class: activators. 320,000 tested, 2.4% active. AID 485313; note: % of control where 0% means no effect; nearly all actives have a fitted effect of over 60% in size
#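 Luciferase expression driven by the NPC1 promoter was measured in stably transfected Huh7 cells after a 24 h compound incubation, using a luciferase reagent and a luminescence read.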
# * hit, by the source's call; ? = inconclusive; · = no result shown; [ ] = another dose, or the depositor's remark. Sampled rows, rich in hits. Any-hit rate of the full collection: about 9.2%. Calls come from the whole dose curve; as a rule, active = well fitted curve in the direction sought with a large enough effect; inconclusive = small, poorly fitted or top-dose-only effect, or another doubt; inactive = no such curve, though single readings can be large; an effect the other way counts as inactive or inconclusive. Potency is the fitted concentration of half-maximal effect.
SMILES,ELG1 genotoxic,Rab9 promoter act,ELG1 repair inh,FLuc modulator,SMN2 splice up,NPC1 prom act
COc1cccc(CC(=O)Nc2nc3c(s2)C(=O)CC(C)(C)C3)c1,4%,0%,-5%,4%,-11%,-6%
CCc1nc2ccc(C)cc2c(C(=O)Oc2cccc3cccnc23)c1C,0%,2%,?,4%,-15%,3%
CCOC(=O)C1CCN(c2ncnc3c(C)csc23)CC1,?,?,?,11µM*,·,25%
Cc1ccc(NC(=O)COC(=O)c2ccc(Cl)cc2)cc1S(=O)(=O)N(C)C,4%,-4%,?,-12%,11%,-5%
Cc1cc(=O)[nH]c(SCn2nnc3ccccc3c2=O)n1,3%,-11%,26%,1%,12%,-1%
Cc1ccc(S(=O)(=O)C(CNC(=O)COc2ccc(Cl)cc2)c2ccco2)cc1 (stereo unspecified),·,·,·,-12%,·,·
CCCOc1ccc(N2C(=O)CC(N(Cc3ccc(OC)cc3)C(=S)Nc3ccccc3)C2=O)cc1 (stereo unspecified),-1%,-5%,?,-5%,?,-2%
FC(F)(F)c1cc(-c2ccc(Cl)cc2)nc(NCc2cccnc2)n1,-1%,-3%,21µM*,-1%,-40%,0%
CCOC(=O)c1cccc(NC(=O)CCc2nnc3ccc(N4CCCCC4)nn23)c1,0%,-3%,-8%,2%,·,-2%
CCOc1cccc(C(=O)Nc2ccc3oc(Cc4ccc(Cl)cc4)nc3c2)c1,-8%,-15%,18µM*,-10%,-79%,1%
COC(=O)c1c(NC(=O)c2ccco2)sc2c1CC(C)(C)NC2(C)C,-11%,2%,9.2µM*,-2%,·,0%
COc1cccc2cc(C(=O)NCc3ccc(F)cc3)c(=N)oc12,6%,-2%,23%,8.5µM*,·,0%
O=c1[nH]c2ccc(F)cc2[nH]c1=O,0%,0%,3%,-1%,2%,-4%
O=C(NCc1ccco1)C(c1ccccc1)N(C(=O)Cc1cccs1)c1ccccc1F (stereo unspecified),-5%,-1%,18µM*,-1%,-23%,-2%
Cc1nc(Cl)sc1C(=O)Nc1ccc(C(F)(F)F)cc1,0%,1%,9%,-19%,·,2%
c1ccc(CNc2ncnc3c2oc2ccccc23)nc1,12%,24%,?,19µM*,-11%,1%
CCOC(=O)c1cccc(NC(=O)c2ccc3c(c2)C(=O)N(CC2CCCO2)C3=O)c1 (stereo unspecified),-10%,0%,-10%,?,·,17%
CCOc1cc(C(=O)N(Cc2nc(-c3ccc(C)cc3)no2)C(C)C)cc(OCC)c1OCC,·,·,·,-11%,1%,·
O=C(Nc1nc2ccc(F)cc2s1)c1ccc(N2CCCC2=O)cc1,0.46µM*,0.32µM*,?,-18%,·,0.4µM*
COc1ccc(C(=O)Nc2ccc(C3CC3(Cl)Cl)cc2)cc1 (stereo unspecified),14%,?,?,1.5µM*,·,25%
CC(=O)c1ccc(OCc2cc(C(=O)N(C)CCOc3ccc(C)cc3)no2)cc1,2.9µM*,4µM*,?,9.5µM*,·,2.5µM*
O=C(NNC(=O)c1ccc(F)cc1F)c1ccc2c(c1)OCO2,?,3.2µM*,?,?,?,24%
Oc1cccc2ccc(SSc3ccc4cccc(O)c4n3)nc12,·,·,·,·,-10%[9.22 µM],·
CCCCN(C(=O)C1CC(=O)N(CCc2ccc(OC)c(OC)c2)C1)c1c(N)n(CCCC)c(=O)[nH]c1=O (stereo unspecified),-1%,1%,2%,0%,·,-2%
N/C(=N\OC(=O)CCCc1ccccc1)c1ccccc1Cl,?,2%,-4%,6.7µM*,·,2%
SMILES,ELG1 genotoxic,Rab9 promoter act,ELG1 repair inh,FLuc modulator,SMN2 splice up,NPC1 prom act
CCCNC(=O)c1ccc2c(c1)nc1n2CCCCC1,·,·,·,17µM*,·,·
Cc1ccccc1OCc1nnc(SCC(=O)Nc2ccc(N3CCOCC3)c(Cl)c2)n1C,-1%,-2%,-23%,19µM*,-1%,4%
COc1ccc2nc(N3CCCC3)c(C#N)cc2c1,?,26%,?,11µM*,-22%,21%
CCC(=O)N(c1nnc(SCC(=O)Nc2ccccc2Cl)s1)C1CC1,0%,-2%,-11%,1%,·,-7%
CC1CCN(CC(=O)Nc2sc3c(c2C#N)CCC3)CC1,4%,4%,18%,-8%,·,10%
C/C(=N\NC(=O)c1ccc(NS(=O)(=O)c2cccs2)cc1)c1ccc(C(C)(C)C)cc1,0%,-7%,?,12µM*,?,0%
CSc1ccc(CCNC(=O)C(C)n2nc(C)c3sc4ccccc4c3c2=O)cc1 (stereo unspecified),·,·,·,13µM*,·,·
Cc1noc(C)c1COC(=O)c1cc(=O)[nH]c2ccccc12,5%,3%,10%,-1%,-10%,-5%
CC(=O)NC12CC3CC(C1)CC(C(=O)OCC(=O)Nc1ncc(Cl)c(C)c1Cl)(C3)C2,-1%,-1%,-12%,2%,5%,0%
CN(Cc1nc2ccccc2c(=O)[nH]1)C(=O)c1cccc(S(=O)(=O)N2CCc3ccccc32)c1,-1%,·,?,·,·,·
COc1cccc(Cn2c(=O)n(-c3cc(C)cc(C)c3)c(=O)c3oc4ccccc4c32)c1,·,·,·,-2%,·,·
O=C(Oc1ccc2c(c1)OCO2)c1cc2c(s1)CCC2,1%,-7%,-1%,3.8µM*,14%,13%
COc1ccc(Cn2ccc3nc(C)c(C(=O)Nc4cc(C)cc(C)c4)cc3c2=O)cc1,·,·,·,-16%,·,·
CC(=O)N(C)c1ccc(N=NC2C(=O)N(C(N)=S)N=C2C)cc1 (stereo unspecified),?,-52%,?,3µM*,·,0.5µM*
COc1cc(/C=N/NC(=O)C[n+]2ccccc2)cc(OC)c1OC,3%,-7%,0%,2%,6%,-5%
Cc1cc(/C=C2\NC(=S)NC2=O)c(C)n1-c1cccnc1,10%,?,?,9.5µM*,·,21%
CCOc1ccc(N2Cc3ccccc3C2)cc1,23µM*,3.5µM*,?,12µM*,?,?
NC(=O)[C@H]1CC2(CC(c3cccc(NC(=O)COc4ccc(Cl)cc4)c3)=NO2)CN1C(=O)C(c1ccccc1)c1ccccc1 (stereo partly specified),-9%,-15%,?,?,·,-8%
Cc1onc(-c2ccccc2)c1C(=O)Nc1nc2c(s1)CCCC2,4%,-4%,1%,-2%,-10%,4%
N#Cc1ccc(NC(=O)CCc2nc3ccccc3s2)cc1,-3%,-3%,-3%,-11%,9%,0%
Cc1ccc2nc(-c3ccc(-c4cccc(Cl)c4)cc3)c(NCc3ccccc3)n2c1,-2%,-1%,4%,?,·,2%
COc1ccc(C(=O)CN2C(=O)c3ccccc3C2=O)cc1,10%,27%,?,17µM*,·,?
O=C(/C=C/c1ccccc1)Nc1ccc(N2CCCCC2)cc1,?,4µM*,?,?,?,?

# Source: PubChem
